Source: the supplement of paper PMC3334620
Whole data set: some 33,000 sequences, median “E-score (-0.5 to 0.5)” near -0.016, cut for the highest 2% near 0.3. Many of the other results were omitted from the sample, so the highest values are more common in it than they were.

Target: T1, Yer184c (UniProt P39961)
T1 sequence: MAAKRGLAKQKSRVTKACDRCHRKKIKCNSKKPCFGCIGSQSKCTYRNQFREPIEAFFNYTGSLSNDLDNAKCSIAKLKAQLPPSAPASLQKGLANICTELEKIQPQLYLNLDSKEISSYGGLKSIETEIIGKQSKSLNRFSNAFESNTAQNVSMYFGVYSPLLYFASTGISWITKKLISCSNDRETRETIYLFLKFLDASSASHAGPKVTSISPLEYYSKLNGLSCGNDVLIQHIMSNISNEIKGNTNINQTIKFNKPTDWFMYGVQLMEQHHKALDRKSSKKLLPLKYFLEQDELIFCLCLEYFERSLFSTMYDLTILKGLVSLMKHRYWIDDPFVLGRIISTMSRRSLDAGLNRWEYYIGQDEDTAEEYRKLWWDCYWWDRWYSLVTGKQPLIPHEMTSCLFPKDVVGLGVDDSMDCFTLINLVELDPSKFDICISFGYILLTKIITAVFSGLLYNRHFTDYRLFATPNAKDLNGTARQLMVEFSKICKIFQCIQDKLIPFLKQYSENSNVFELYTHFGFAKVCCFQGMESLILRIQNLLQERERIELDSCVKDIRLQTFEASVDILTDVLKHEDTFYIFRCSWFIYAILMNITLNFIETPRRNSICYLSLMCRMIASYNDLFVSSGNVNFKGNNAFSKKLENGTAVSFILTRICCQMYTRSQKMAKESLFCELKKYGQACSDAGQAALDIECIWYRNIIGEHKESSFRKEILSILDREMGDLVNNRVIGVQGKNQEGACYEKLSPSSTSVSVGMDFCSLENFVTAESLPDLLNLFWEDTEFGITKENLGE
Assay: PBM E-score (8-mer binding enrichment) (E-score (-0.5 to 0.5)); higher = stronger / more preferred TF binding
Conditions: protein concentration: 100 nM; construct: GST-full length
Experimental: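 Universal 'all 10-mer' protein binding microarrays (Agilent AMADID 015681) probed with GST-tagged S. cerevisiae TFs (full-length or DBD) made by in vitro transcription/translation (PURExpress), about 100-200 nM. Bound TF was detected with fluorescent anti-GST. Each ungapped 8-mer (which stands for itself and its reverse complement) is scored by the PBM enrichment score (E-score), a modified Wilcoxon-Mann-Whitney statistic from -0.5 to +0.5, computed with the Universal PBM Analysis Suite. Scale: above 0.35 generally sequence-specific binding.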

**Q.** Which “PBM E-score” value does the source give for ATTAAAAA here?
**A.** Its value is 0.323.

**Q.** With AGCACTCG as the sequence, how does the “PBM E-score” value read?
**A.** Its value is -0.0898.

**Q.** With ACGGCGTA as the sequence, how does the “PBM E-score” value read?
**A.** Its value is 0.0111.

**Q.** How did the “PBM E-score” value turn out when GGGTCAAA was run?
**A.** The value was 0.0026.

**Q.** GTCCCCGA was tested. Which “PBM E-score” value did it give?
**A.** Its value is -0.142.

**Q.** How did the “PBM E-score” value turn out when CAGGATCG was run?
**A.** Its value is -0.0543.

**Q.** ATTAACCC was tested. Which “PBM E-score” value did it give?
**A.** The value was 0.0664.

**Q.** With AGGTAGAA as the sequence, how does the “PBM E-score” value read?
**A.** The value was -0.0769.

**Q.** ACCGGATC was tested. Which “PBM E-score” value did it give?
**A.** The value was 0.229.

**Q.** With CTATATAA as the sequence, how does the “PBM E-score” value read?
**A.** Its value is 0.0877.

**Q.** How did the “PBM E-score” value turn out when CGGTGGTC was run?
**A.** The value was -0.0197.

**Q.** With AAATAAAA as the sequence, how does the “PBM E-score” value read?
**A.** Its value is 0.0817.

**Q.** How did the “PBM E-score” value turn out when ACGGTCCG was run?
**A.** Its value is 0.161.

**Q.** TCGGCACA was tested. Which “PBM E-score” value did it give?
**A.** Its value is 0.307.

**Q.** With GTGCCGTA as the sequence, how does the “PBM E-score” value read?
**A.** The value was 0.16.

**Q.** CGGACGAC was tested. Which “PBM E-score” value did it give?
**A.** The value was 0.23.

**Q.** With GACTAGTA as the sequence, how does the “PBM E-score” value read?
**A.** The value was -0.12.

**Q.** With AAGGACAA as the sequence, how does the “PBM E-score” value read?
**A.** Its value is 0.0335.

**Q.** With CTGTGCTA as the sequence, how does the “PBM E-score” value read?
**A.** Its value is -0.119.

**Q.** With AAACCGGA as the sequence, how does the “PBM E-score” value read?
**A.** The value was 0.306.

**Q.** With GATCCGCA as the sequence, how does the “PBM E-score” value read?
**A.** The value was 0.0531.

**Q.** Which “PBM E-score” value does the source give for AGGGAAGA here?
**A.** Its value is -0.12.

**Q.** For GGTGCAGA, which “PBM E-score” value is on record?
**A.** The value was -0.206.

**Q.** How did the “PBM E-score” value turn out when AGGTCGGG was run?
**A.** Its value is -0.168.

**Q.** How did the “PBM E-score” value turn out when CTCAACAG was run?
**A.** Its value is -0.0543.

**Q.** CAAGCTGG was tested. Which “PBM E-score” value did it give?
**A.** The value was -0.129.

**Q.** For CATCTTGC, which “PBM E-score” value is on record?
**A.** The value was 0.0249.

**Q.** GGCTTAAC was tested. Which “PBM E-score” value did it give?
**A.** Its value is -0.0348.

**Q.** Which “PBM E-score” value does the source give for AACCGCGG here?
**A.** The value was 0.372.

**Q.** How did the “PBM E-score” value turn out when ACGGCAAG was run?
**A.** The value was 0.0759.

**Q.** With GCTACTTA as the sequence, how does the “PBM E-score” value read?
**A.** The value was -0.201.

**Q.** Which “PBM E-score” value does the source give for CAAGTAGC here?
**A.** Its value is -0.216.

**Q.** Which “PBM E-score” value does the source give for CCGCCGAC here?
**A.** The value was 0.109.

**Q.** Which “PBM E-score” value does the source give for ACCCGGAA here?
**A.** The value was 0.346.

**Q.** For GTCGGAAA, which “PBM E-score” value is on record?
**A.** The value was 0.318.

**Q.** With AACCATCA as the sequence, how does the “PBM E-score” value read?
**A.** The value was 0.0573.

**Q.** With ATCGGCGC as the sequence, how does the “PBM E-score” value read?
**A.** Its value is 0.275.

**Q.** With CGGGACCA as the sequence, how does the “PBM E-score” value read?
**A.** The value was -0.098.

**Q.** For CAGCCGTA, which “PBM E-score” value is on record?
**A.** Its value is 0.142.

**Q.** For TAGACCTA, which “PBM E-score” value is on record?
**A.** Its value is -0.0542.

**Q.** AGTAACGG was tested. Which “PBM E-score” value did it give?
**A.** Its value is 0.101.

**Q.** For ACGGAAGA, which “PBM E-score” value is on record?
**A.** Its value is 0.262.

**Q.** Which “PBM E-score” value does the source give for GGCCATAA here?
**A.** The value was -0.102.

**Q.** With GGCCTGGA as the sequence, how does the “PBM E-score” value read?
**A.** The value was -0.213.

**Q.** GGAGGGCC was tested. Which “PBM E-score” value did it give?
**A.** Its value is -0.308.

**Q.** AACAACCC was tested. Which “PBM E-score” value did it give?
**A.** The value was -0.0615.

**Q.** ATCACGGC was tested. Which “PBM E-score” value did it give?
**A.** The value was 0.197.

**Q.** For CCGAGCAG, which “PBM E-score” value is on record?
**A.** The value was 0.17.

**Q.** AAGTCTCT was tested. Which “PBM E-score” value did it give?
**A.** The value was -0.246.

**Q.** Which “PBM E-score” value does the source give for CCGGTCTC here?
**A.** The value was 0.0994.

**Q.** With AATTCCGA as the sequence, how does the “PBM E-score” value read?
**A.** The value was 0.389.

**Q.** How did the “PBM E-score” value turn out when AAGAAATA was run?
**A.** Its value is 0.163.

**Q.** AATTAAAA was tested. Which “PBM E-score” value did it give?
**A.** Its value is 0.202.

**Q.** ACTTCGGA was tested. Which “PBM E-score” value did it give?
**A.** The value was 0.337.

**Q.** For AGGTTATC, which “PBM E-score” value is on record?
**A.** Its value is -0.0359.

**Q.** With GACCCGGA as the sequence, how does the “PBM E-score” value read?
**A.** The value was 0.212.

**Q.** How did the “PBM E-score” value turn out when AATACTGT was run?
**A.** The value was 0.188.

**Q.** With CGCGGAAA as the sequence, how does the “PBM E-score” value read?
**A.** Its value is 0.325.

**Q.** How did the “PBM E-score” value turn out when CACCGGAG was run?
**A.** Its value is 0.173.

**Q.** For AAACGGAT, which “PBM E-score” value is on record?
**A.** The value was 0.313.

**Q.** For CCTCGGTA, which “PBM E-score” value is on record?
**A.** Its value is -0.0209.

**Q.** With AAGCGAGT as the sequence, how does the “PBM E-score” value read?
**A.** Its value is 0.225.

**Q.** With AATATGCA as the sequence, how does the “PBM E-score” value read?
**A.** Its value is -0.0575.

**Q.** Which “PBM E-score” value does the source give for CAGTCTCG here?
**A.** The value was -0.0905.

**Q.** GGCTGCGA was tested. Which “PBM E-score” value did it give?
**A.** The value was -0.00955.

**Q.** AGACCCAA was tested. Which “PBM E-score” value did it give?
**A.** The value was -0.134.

**Q.** CAGGAACG was tested. Which “PBM E-score” value did it give?
**A.** Its value is -0.0846.

**Q.** With GTTTCGGA as the sequence, how does the “PBM E-score” value read?
**A.** Its value is 0.304.

**Q.** Which “PBM E-score” value does the source give for AGTGGCCC here?
**A.** Its value is -0.153.

**Q.** Which “PBM E-score” value does the source give for CACTTATC here?
**A.** Its value is -0.0553.

**Q.** Which “PBM E-score” value does the source give for AGCTCCGA here?
**A.** The value was 0.251.

**Q.** With CAAGCCCA as the sequence, how does the “PBM E-score” value read?
**A.** The value was -0.326.

**Q.** Which “PBM E-score” value does the source give for GATCGGAC here?
**A.** The value was 0.322.

**Q.** How did the “PBM E-score” value turn out when ACAGCTAA was run?
**A.** The value was -0.0181.

**Q.** CCGGTTTC was tested. Which “PBM E-score” value did it give?
**A.** The value was 0.244.

**Q.** Which “PBM E-score” value does the source give for CAAGAATG here?
**A.** Its value is 0.103.

**Q.** Which “PBM E-score” value does the source give for ACAGCCGG here?
**A.** The value was 0.343.

**Q.** How did the “PBM E-score” value turn out when AGAGACAT was run?
**A.** The value was -0.0279.

**Q.** Which “PBM E-score” value does the source give for CCGCGGCG here?
**A.** The value was 0.326.

**Q.** CGATATTA was tested. Which “PBM E-score” value did it give?
**A.** The value was 0.343.

**Q.** AACCAAAC was tested. Which “PBM E-score” value did it give?
**A.** The value was -0.103.

**Q.** For CGAGCCCC, which “PBM E-score” value is on record?
**A.** Its value is -0.186.

**Q.** Which “PBM E-score” value does the source give for ACCCCACA here?
**A.** Its value is -0.308.

**Q.** TAGAAATA was tested. Which “PBM E-score” value did it give?
**A.** Its value is 0.126.

**Q.** For CAAACGGA, which “PBM E-score” value is on record?
**A.** The value was 0.267.

**Q.** CCGCGCGG was tested. Which “PBM E-score” value did it give?
**A.** Its value is 0.386.
